Source: PubChem (National Center for Advancing Translational Sciences (NCATS))
MARV entry inh: inhibitors of Marburg virus binding or cell entry; Marburg virus pseudotyped entry inhibition, cell reporter; Potency, µM (titrated, usually from 37.8 µM), usual class: inhibitors; hit rate 1.8% among 300,000; calls by dose curve; tested in HEK293 cells
Lassa entry inh: inhibitors of Lassa virus binding or cell entry | hit rate 1.2% among 300,000 | Lassa virus pseudotype entry inhibition, cell reporter | AID 540256 | Potency, µM (series often up to 37.9 µM), usual class: inhibitors; calls by dose curve; tested in HEK293 cells; further: nearly all actives have a fitted effect of over 50% in size
HCMV antiviral: human cytomegalovirus inhibition. hit rate 4.5% among 410,000. HFF cells, HCMV-luciferase reporter, 72 h; active compounds read low. activity change, negative = inhibition, % at 57.5 µM. AID 1259415; in the data active means activity change below about -60%; inconclusive means no clear call, values can overlap the other calls; inactive means above about -39%
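Two-dose cell screen: HFF monolayers treated with compounds and infected with luciferase-expressing HCMV at 1 PFU/cell, 72 h at 37C, then lysed for luciferase measurement.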
FMDV inh: antivirals against foot and mouth disease virus. hit rate 1.2% among 410,000. AID 1159524. FMDV antiviral cell-based qHTS. Potency, µM (top dose mostly 57.9 µM), actives largely listed as inhibitors; calls by dose curve; tested in HEK293T cells; further: read-out not given here; nearly all actives have a fitted effect of over 45% in size
A number is an active result; n = inactive; u = inconclusive; x = not tested or not shown; + = active, no number; ! = repeats disagree. Hits are enriched below; roughly 6.2% of the tested compounds scored in any of these assays.

SMILES	MARV entry inh	Lassa entry inh	HCMV antiviral	FMDV inh
CCCCN=CC1=C(O)CC(c2ccccc2)CC1=O (stereo not given)	u	n	-62.3	n
CCOC(=O)c1c(N)n(-c2ccc(C)c(Cl)c2)c2nc3ccccc3nc12	x	n	n	n
CCN(CC)CCN1C(=O)C(=O)/C(=C(/O)c2ccc(F)cc2)C1c1cccnc1 (stereo not given)	x	x	n	n
CCOC(=O)/C(=C\c1ccc(Cl)cc1)c1nc2sc(C)c(C)c2c(=O)[nH]1	u	u	-75.1	10µM
Cc1ccc(OCC(=O)NNC(=O)[C@@H]2CCCC[C@@H]2C(=O)O)c(Br)c1	x	x	n	n
O=C(c1cc(COc2cccc(C(F)(F)F)c2)on1)N1CCC(c2ccncc2)CC1	x	x	x	n
CC1=NNC(=O)/C1=C\c1cn(-c2ccccc2)nc1-c1cccs1	n	u	-100	10µM
C=CCN1C(=O)NC(=O)/C(=C/c2ccc(N(C)C)c(Br)c2)C1=O	n	7.9µM	n	n
Oc1ccc(N2Cc3ccccc3C2)cc1	u	u	x	n
CC(C)(C)c1ccc(OCCC(=O)OCC(=O)NC2CCS(=O)(=O)C2)cc1 (stereo not given)	n	n	n	n
COc1ccccc1Cn1c(CNS(=O)(=O)c2ccc(C(C)C)cc2)nc2cccnc21	x	n	n	n
COc1ccc(S(=O)(=O)N2CCC(C(=O)NCc3ccccc3)CC2)cc1OC	n	n	n	n
CCn1c(C(=O)NCc2ccccc2Br)cc2oc3ccccc3c21	u	x	-70.7	n
CC(C)(C)c1ccc(C2NC(=O)c3n[nH]c(-c4cccs4)c32)cc1 (stereo not given)	u	n	-91	n
COCCN1CN=C(Nc2nc3ccccc3s2)NC1	n	n	n	n
O=[N+]([O-])c1ccc(O)c(C2CCCCC2)c1	u	u	-94	u
Cc1ccccc1CN1C[C@@H]2C[C@@H](c3cnc(N4CCOCC4)s3)N3CCC[C@@]23C1=O	x	x	-76	n
Cc1ccc2ccc[n+](Cc3ccccc3)c2c1	x	x	-82	n
C#CC(c1ccccc1)(c1ccccc1)n1ccnc1	x	x	u	n
CCOC(=O)c1c(-c2ccccc2)oc2cc(CN(C)C)c(O)c(CN(C)C)c12	u	u	-106	n
Cc1cc(C(=O)CSc2nc3ccc(Cl)cc3[nH]2)c(C)n1C	n	n	n	n
Cc1cccc(NC(=S)N/N=C2\CC(C)(C)Oc3ccc(O)cc32)c1	4.5µM	n	n	u
O=C(NNC(=S)NC(=O)c1ccc(Br)cc1)c1ccc([N+](=O)[O-])cc1	x	x	n	n
O=Cc1s/c(=N\S(=O)(=O)c2ccccc2)n(CCCCl)c1Cl	u	u	-108	7.9µM
CCc1ccc(-c2nc(CN3CCC(C(=O)N4CCN(c5ccccn5)CC4)CC3)c(C)o2)cc1	u	u	n	25µM
SMILES	MARV entry inh	Lassa entry inh	HCMV antiviral	FMDV inh
CC(=O)c1ccc(Cc2ccc(C(C)=O)s2)s1	x	x	n	n
CC1(OC(=O)CCc2ccccc2)C(=O)C=C2C=C(c3ccc(C#N)cc3)N(C3CC3)C=C2C1=O (stereo not given)	x	x	n	n
COc1ccccc1CC1(C)C(=O)Nc2c(Cl)cccc21 (stereo not given)	x	x	-73	n
CN(C(=O)c1ccco1)c1nc2c(s1)CCCC2	u	6.3µM	n	n
CC1(C)CC(=O)C=C(NC2=CC3OC(c4ccccc4)OCC3OC2=O)C1 (stereo not given)	14µM	u	n	8.9µM
COCCn1c(-c2ccco2)csc1=Nc1cccnc1	n	n	n	n
COc1ccc(CN(C)Cc2c(O)ccc3cc(Br)ccc23)cc1OC	u	n	-66	n
Cc1ccc(NC(=O)Cn2c(/C=C/c3ccccc3)nc3ccccc32)cc1C	n	n	n	n
CC(=O)CSc1nc2cc3c(cc2cc1C#N)OCCO3	1.4µM	u	n	n
CC(C)(C)c1ccc(S(=O)(=O)Nc2ccc(Cc3ccncc3)cc2)cc1	u	10µM	u	n
COC(=O)/C=C1/SC(=NC(=O)c2ccc(F)cc2)NC1=O	n	n	n	39.8µM
CCN(CCCc1ccccc1)CCCc1ccccc1	5.8µM	u	n	n
Cc1cccc(C)c1OCC(O)CN1CCC(CN2C(=O)c3cccc4cccc(c34)C2=O)CC1 (stereo not given)	u	u	n	22µM
C=CCn1c(C)cc(C(=O)CSc2nc3ccccc3o2)c1C	13µM	n	u	n
CN1CCN(c2ccc(CNC(=O)C3Cc4c(-c5ccccc5Oc5ccccc5)ccnc4O3)cc2)CC1 (stereo not given)	x	x	u	n
Cc1c(Cl)cccc1NC(=S)N1CCCN(Cc2ccc(F)cc2)C1	4µM	n	n	n
Cn1c(C(=O)NCc2ccccc2F)cc2oc3ccccc3c21	u	x	-63.1	n
Cc1ccccc1Nc1nc(N)nc(COC(=O)CC2CC3CCC2C3)n1 (stereo not given)	14µM	u	n	n
COc1ccc(OC(=O)N(C)C[C@@H]2OCc3ccccc3-c3c(n(C)c4ccccc34)C(=O)N([C@H](C)CO)C[C@@H]2C)cc1	x	x	n	n
CSc1ccc(CN(C)C(=O)c2cccc(S(=O)(=O)N3CCN(Cc4ccccc4)CC3)c2)cc1	u	n	u	16µM
FC(F)(F)c1ccccc1Cc1c(-c2ccco2)nc2ccc(Cl)cn12	x	x	-110	u
CC(=O)n1cc(C(C[N+](=O)[O-])SCCN)c2ccccc21 (stereo not given)	20.6µM	u	x	u
CC(=O)N/C(N)=N/c1nc2cc(C)ccc2o1	x	x	n	n
CC12C(=O)N(NC(=O)c3ccncc3)C(=O)C1C1C=CC2C1 (stereo not given)	n	n	n	n
O=C(/C=C/c1ccccc1Cl)NCc1cccs1	n	18µM	n	n
SMILES	MARV entry inh	Lassa entry inh	HCMV antiviral	FMDV inh
FC(F)(F)c1ccccc1Cc1c(C2CCCCC2)nc2ccc(Br)cn12	x	x	n	n
O=C(CN1CCN(c2cnn(-c3ccccc3)c(=O)c2Cl)CC1)NC1CCS(=O)(=O)C1 (stereo not given)	n	u	n	n
COc1ccccc1C(=O)OCC(=O)NC(=O)NC1CCCCC1	u	n	n	n
O=C(c1ccc2nc(N3CCCCC3)sc2c1)N1CCN(Cc2ccc3c(c2)OCO3)CC1	n	x	u	n
NS(=O)(=O)c1ccc(N2N=C(c3ccccc3)CC2c2ccc(F)cc2)cc1 (stereo not given)	u	u	n	n
Cc1ccc(S(=O)(=O)N2CCN(CCc3ccccc3)CC2)c(C)c1	u	n	-65	u
Cn1c(=O)c2c(nc(SCC(=O)NCC3CCCO3)n2C)n(C)c1=O (stereo not given)	n	n	n	n
Cc1cc(-c2csc(NCc3ccccc3)n2)c(C)n1C	n	n	x	n
CCOC(=O)c1c(-c2ccccc2)nc2ccccn12	n	u	-63	n
CC(C)(C)c1ccc(/C=C(\c2nc3ccccc3[nH]2)S(=O)(=O)c2ccccc2)cc1	x	x	x	20µM
Cc1ccc2[nH]c(=O)c3cc(C(=O)N4CCN(c5ccccc5F)CC4)sc3c2c1	n	n	n	n
CCCOC(=O)Cn1c(=O)c2cc3c(=O)n(CC(=O)OCCC)c(=O)c3cc2c1=O	n	n	-72	n
Cc1cc(C)c2c(NC(=S)NC(=O)c3ccccc3)nn(C)c2n1	n	n	n	n
Cn1c(=NC(=O)CS(=O)(=O)c2ccccc2)sc2ccccc21	n	n	n	n
